compound: CCc1cnn2c(NCc3ccc[n+]([O-])c3)cc(N3CCCC[C@H]3CCO)nc12 [dinaciclib]; assay: cell viability remaining relative to DMSO control; higher = less cytotoxic (more viable cells); settings: 100 nM; 24 h
Summary of the method: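 Remaining viability, expressed as a percentage of the DMSO control, compares luminescence in treated wells with that in DMSO-treated control wells. Solid tumour cell lines from commercial banks received 100 nM of the test compound for 24 hr, with final DMSO kept at ≤0.2%. Viability was read as ATP luminescence using CellTiter-Glo, and values are means from 2–6 plates run in triplicate wells.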

Target | cell viability remaining
NCI-H1395 | 36%
AZ521 | 56.1%
COLO205 | 22.4%
H1703 | 5.5%
59M | 73.2%
CALU6 | 58.4%
SKMEL31 | 66.9%
SW1116 | 86.8%
H1838 | 90.6%
MCF7 | 76%
COV362 | 81%
HLE | 37.7%
G401 | 10.4%
EFO21 | 93.6%
CAL120 | 76.8%
COLO704 | 78.2%
HS600T | 93.8%

Target | cell viability remaining
SKMEL3 | 42.9%
DLD1 | 46.8%
HEC265 | 46.7%
HEC1B | 94.1%
H2052 | 91.9%
RKN | 55.6%
H2452 | 21.1%
SCC25 | 20.5%
HEC59 | 67.6%
A549 | 55.3%
UACC62 | 57.1%
NUGC4 | 108%
OVKATE | 105%
LS1034 | 75%
A498 | 68.3%
MIAPACA2 | 41.2%
